These results are taken from the OligoGym collection.
Also: reference of the scale not given here.

For one test, the target named is KCNJ11. Description: pooled miR-30 sensor sort-seq; sequence = guide strand. Conditions: shRNA.
Turning to TAGTCCACAGAGTAACGTCCGT, the sensor-assay potency score (higher = more potent) is -0.814. ATGCTTGCTGAAGATGAGGGTC returned a sensor-assay potency score (higher = more potent) of -1.14. Consider ACATGGTAGATGATCAGCGGGG, for which the sensor-assay potency score (higher = more potent) is -0.798. Regarding TAGCATAGTGACAAGTGCCTTG, the sensor-assay potency score (higher = more potent) stood at 0.123. In turn, TTTGACGGTGTTGCCAAACTTG yielded a sensor-assay potency score (higher = more potent) of -0.73. TTGGAGTAGTCCACAGAGTAAC showed a sensor-assay potency score (higher = more potent) of -1.69.

The next test deals with KCNJ4. Described as above. Conditions: shRNA.
In turn, TAGTCCACCTTGTAGTGGCTCT displayed a sensor-assay potency score (higher = more potent) of -0.556. For TTACTCTCCTGCAGCTCCCGGG, the sensor-assay potency score (higher = more potent) was -0.832. On the same count and under the same terms, in the case of TCTCGTAGCAGAAGGCACTGGG it was 0.705; in that of TAGCGCTGCGACTTGTTGCTCA, 0.0555; in that of ATGAAGGAGTCGATGACGCAGC, -1.02. Sequence AAAACGTGAGTAGTCCACCTTG displayed a sensor-assay potency score (higher = more potent) of -0.537. The same measure, in the same setting: with TCGCGCACCGAAATGACCGCGT the figure was -0.495; with TAGGAGATGTTGTCCAGCGGGA, -0.546. On to TTGTAGTGGCTCTTCTCCTCGA, for which the sensor-assay potency score (higher = more potent) is -0.739. TAGGTCTTGTGAAAACGTGAGT had a sensor-assay potency score (higher = more potent) of -0.691. With TCGCTGGCCAGGTAGGAGCTGC, the sensor-assay potency score (higher = more potent) was -1.22. TTGGCCGTTCTTCTTGACGAAG had a sensor-assay potency score (higher = more potent) of -1.51.

A further test concerns the target KCNK12. Described as above. Conditions: shRNA.
Take TCGAGCGCCGAGAAGACTGTGG: the sensor-assay potency score (higher = more potent) was -0.801. Consider AGTAAATGCAGCACACGCCGAG, for which the sensor-assay potency score (higher = more potent) is -1.04. In the case of AAGAGGTTGAAGAACAGGATGG, the sensor-assay potency score (higher = more potent) was -0.732. For the sequence TTGAGGTGCGAACGGCGGCAGC, the sensor-assay potency score (higher = more potent) is -1.57. As for TTGAAGAACAGGATGGTCCCAG, the sensor-assay potency score (higher = more potent) turned out to be 0.312.

TACATGGCCGAGGCGCAGCAGG had a sensor-assay potency score (higher = more potent) of -1.41. TCGTTGAGGTGCGAACGGCGGC had a sensor-assay potency score (higher = more potent) of -1.1. On to TTGAGCACCTGCTTGATGAGGA, for which the sensor-assay potency score (higher = more potent) is 0.236. For TTGATGAGGATGGAGATGACGT, the sensor-assay potency score (higher = more potent) is -0.352.

TTCTGCAGCAGCGCCAGCGACA registered a sensor-assay potency score (higher = more potent) of -1.81. Same read-out and setting: in the case of TTGACGCACACGCTGCGCGGGT it was -0.763; in that of TTGTTCATGATGCCCAGCGCGC, -1.54.

In another test the target is KCNK6. The description is as above. The conditions noted are these: shRNA.
TTAGCAAGCACGACCCGCCCCA showed a sensor-assay potency score (higher = more potent) of -0.345.

For the sequence TGGAGGTCGGACACGTGGCGGA, the sensor-assay potency score (higher = more potent) was -1.12. Consider TAGACTGTGACCAGCACCTTGT, for which the sensor-assay potency score (higher = more potent) is -0.385.

TTGCTGGTGCGACTCCGGCTGG yielded a sensor-assay potency score (higher = more potent) of -1.34. In turn, TAGAAGGCATCCAAGAAGCTCC registered a sensor-assay potency score (higher = more potent) of -0.185. Sequence AAGGCATCCAAGAAGCTCCAGG returned a sensor-assay potency score (higher = more potent) of -0.209. Consider TAGTCGGTGTGGGAGCTGGCAG, for which the sensor-assay potency score (higher = more potent) is -1.57. Turning to TAAAGCAGAAGTAGAAGGCATC, the sensor-assay potency score (higher = more potent) was -0.372. On to TTGTGTACCCATAGCCCACGGT, for which the sensor-assay potency score (higher = more potent) is -0.627. With TCATCCGCATTGAAACTGGCAG, the sensor-assay potency score (higher = more potent) was -0.75.
